Inconclusive results are not listed. A call without a number means that no potency is given here. Activity calls are given as the source filed them. Calls follow the shape of the dose curve; as a rule, active = well fitted inhibition curve with a large enough effect; inconclusive = small, poorly fitted or top-dose-only effect; inactive = flat fitted curve, though single readings scatter.

The target of the assay is Calcium and integrin-binding protein 1 (Homo sapiens) (UniProt Q99828). As to the kind of experiment: Primary qHTS for Identification of Calcium Integrin Binding Protein 1 (CIB1) Competitor (AID 1508620).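 Also: GST tagged CIB1 binding a fluorescein labelled alphaIIb integrin peptide tracer; top concentration of the series differs between compounds.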 The note with it: CIB1-GST / FITC-alphaIIb peptide fluorescence polarization; series mostly up to 114 µM. An outline of the steps: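 CIB1-GST (1 uM final) and compound incubated 15 min at room temperature before adding FITC-alphaIIb peptide tracer (100 nM final). Competition for binding read by fluorescence polarization (ex 480, em 540) after another 15 min at room temperature.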
Calcium and integrin-binding protein 1 (Homo sapiens), sequence (Q99828 whole entry, looked up): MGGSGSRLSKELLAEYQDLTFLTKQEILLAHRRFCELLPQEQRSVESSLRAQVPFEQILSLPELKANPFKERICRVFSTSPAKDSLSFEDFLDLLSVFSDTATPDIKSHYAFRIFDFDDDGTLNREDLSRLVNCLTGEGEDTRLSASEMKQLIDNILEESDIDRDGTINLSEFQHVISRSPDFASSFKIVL
(In qHTS, concentration-response curves come from the screen itself.)
Turning to `Cc1cc(N[S+](=O)([O-])c2cc3c(cc2Cl)CCC(=O)N3)ccc1Br`, the Potency entry is “inactive”. In the case of `COc1cccc(CNc2ccc(S(=O)(=O)Nc3nccs3)cc2)c1O`, the Potency entry was “inactive”. As for `CC(=O)c1ccc(N2CCN(C(=O)c3ccc4c(c3)CC(=O)N4)CC2)cc1`, the Potency entry is “inactive”. Regarding `O=C(Nc1cccc2nn(-c3ccc(F)cc3)cc12)c1ccccn1`, the Potency entry is “inactive”. As for `O=S(=O)(c1ccc2c(c1)OCO2)N1CCN(S(=O)(=O)c2c(F)cccc2F)CC1`, the entry is “inactive”.

In the case of `O=C1CCCC2=C1C(c1[nH]ncc1Cl)N=C(Nc1nc3cc([S+](=O)([O-])N4CCOCC4)ccc3o1)N2` (centres undefined), the Potency entry was “inactive”.

In the case of `Oc1ccc(CNCc2ccccc2F)c2cccnc12`, the Potency result was “inactive”. As for `Cc1ccc(S(=O)(=O)N2CCN(c3nc(-c4ccco4)nc4ccccc34)CC2)cc1`, the entry is “inactive”. As for `COC(=O)C1CCc2sc(NC(=O)Cc3ccccc3)c(C(=O)Nc3ccc(Cl)cc3)c21` (centres undefined), the entry is “inactive”; as for `Cc1c(P(=S)(c2ccccc2)c2ccccc2)c2ccccc2n1Cc1ccccc1`, “inactive”. To `O=[S+]([O-])(Nc1ccc2ccccc2c1)c1ccc(NCc2ccc(Cl)cc2O)cc1` belongs “inactive”; to `Fc1cc(Nc2nc(-c3ccncc3)nc3ccccc23)ccc1-c1cccc(C(F)(F)F)c1`, “inactive”.

On to `CN(C)c1cccc(-c2cnc(N3CCC(C(N)=O)CC3)s2)c1`, for which the Potency entry was “inactive”.

With `O=S1(=O)N=C(Oc2ccc3ccccc3c2)c2ccccc21`, the Potency entry was “inactive”.

With `COc1cccc(OC2=NS(=O)(=O)c3ccccc32)c1`, the Potency entry is “inactive”. As for `O=C1NS(=O)(=O)c2cc(Cl)ccc21`, the entry is “inactive”. To `Cc1ccc(NS(=O)(=O)c2cc3c(cc2NCC(C)(C)O)NC(=O)CC3)cc1C` belongs “inactive”; to `Cc1cccc(C2N=C(Nc3nc4ccccc4o3)NC3=C2C(=O)CCC3)c1` (centres undefined), “inactive”.

Turning to `O=S(=O)(c1ccc2c(c1)OCCO2)N1CCN(S(=O)(=O)c2cccs2)CC1`, the Potency result was “inactive”. To `Cc1cc(NC(=O)Nc2nnc(C3CCCCC3)s2)ccc1Cl` belongs “inactive”.

`Cc1ccnc(NC(=S)N[C@@H]2CCN(c3cccc(C(F)(F)F)c3)C2)c1`: the Potency entry was “inactive”. For the compound `Cc1cc(C)n2ncc(C(=O)Nc3ccccc3Sc3ccccc3)c2n1`, the Potency entry was “inactive”. As for `Cc1cc2c(s1)c1cnn(Cc3ccc(F)cc3F)c(=O)c1n2C`, the entry is “inactive”; as for `O=S(=O)(c1ccc(O)c2ncccc12)N1CCCCC1`, “inactive”. Turning to `COc1cccc(C2=Nn3c(nnc3-c3cccc(OC)c3OC)SC2)c1`, the Potency result is “inactive”. As to `Cc1ccc(-n2cnc3cc(C(=O)N4CCCCC4)ccc32)cc1`, the Potency entry is “inactive”. Take `N#Cc1nc(Nc2ccc(Br)cc2)nc(NC2CCCC2)n1`: the Potency entry is “inactive”. To `c1nc(OCc2cnc[nH]2)c2cc(-c3ccc4c(c3)OCO4)ccc2n1` belongs “inactive”. To `Cc1cccc(-c2ccc3ncnc(NCc4cccnc4)c3c2)c1` belongs “inactive”. To `Clc1ccccc1-c1nc(NCc2ccc(-c3cccnc3)cc2)c2ccccc2n1` belongs “inactive”; to `CCNC(=O)C1CCN(C(=O)C(C)(C)NC(=O)Nc2ccccc2Cl)CC1`, “inactive”; to `CC(=O)Nc1sc2c(c1C(=O)c1ccccc1)CCN(C(C)C)C2`, “inactive”. On to `S=C(NCCCc1cnc[nH]1)NCCN(Cc1ccc(Cl)c(Cl)c1)c1ccc(Br)cn1`, for which the Potency result is “inactive”. `O=C(NC1CCCc2c1cnn2-c1ccc(F)cc1F)c1ccn[nH]1` (centres undefined): the Potency result is “inactive”. As to `COc1cccc(C2=Nn3c(nnc3-c3ccccc3C)SC2)c1`, the Potency entry is “inactive”.

`O=[N+]([O-])c1cccc(CSc2nc3ncc(Br)cc3[nH]2)c1`: the Potency result is “inactive”. To `O=S1(=O)N=C(Oc2ccc(Br)cc2)c2ccccc21` belongs “inactive”; to `N#Cc1nc(-c2cccc3ccccc23)oc1NCC#CCOC(=O)c1cccs1`, “inactive”. To `CC(C)(C#CCSc1nnc(-c2cccc3ccccc23)o1)OC(=O)c1ccc(F)cc1` belongs “inactive”.
